Whole data set: some 35,000 sequences, median “fluorescence intensity (a.u.)” near 10,000, cut for the highest 2% near 52,000. Shown is part of a subset that was picked to be rich in the highest values.

33 sequences from publication PMC7819943, “Rice protein-binding microarrays: a tool to detect cis-acting elements near promoter regions in rice” can be followed below.

This experiment concerns the target T1, OsWOX13 (Oryza sativa, UniProt Q5QMM3 1-267).
T1 sequence: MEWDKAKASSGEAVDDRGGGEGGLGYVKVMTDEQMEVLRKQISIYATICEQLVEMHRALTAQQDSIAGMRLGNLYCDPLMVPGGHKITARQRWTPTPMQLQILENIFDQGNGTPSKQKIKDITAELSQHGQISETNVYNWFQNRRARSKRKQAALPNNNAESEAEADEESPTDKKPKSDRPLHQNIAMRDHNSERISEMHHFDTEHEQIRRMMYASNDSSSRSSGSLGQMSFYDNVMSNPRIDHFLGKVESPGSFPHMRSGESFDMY
Nature of the experiment: protein-binding microarray (RPBM); PBS, 2% BSA, 51.3 ng/ul salmon testes DNA, 50 uM zinc acetate, 200 nM TF, 25 C, 1 h; high values mean tight binding. As to conditions: protein: recombinant; tags: N-terminal polyhistidine and DsRed monomer fusion (pET32a); label: CyDye5-dUTP incorporated in the synthesized complementary strand; 3' TTTTT single-stranded linker to array surface; dsDNA, one strand shown. In short, it runs like this:
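The binding signal is fluorescence intensity per feature, in arbitrary units, read on an Axon 4000B scanner. Polyhistidine- and DsRed-tagged transcription factors (N-terminal fusions) from E. coli BL21-CodonPlus were purified on Ni–NTA and applied at 200 nM for 1 h at 25 °C to a double-stranded, BSA-blocked custom Agilent array in buffer with 50 µM zinc acetate.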
“GGAAAGACAGATTGAAGAAGCTGGGGTTCAAACCCAGGATCGGAGTCACCTAGTGCAG”: the binding signal is 10300 fluorescence intensity (a.u.). With “GATGATTGATGGGAATATAGAGATCCCATGTTTTCCAGCTCGGAGTCACCTAGTGCAG”, the binding signal is 61000 fluorescence intensity (a.u.). On to “ATCATAACTCCATCAGATAATTTGTGCAGAACGGCAGAACCGGAGTCACCTAGTGCAG”, for which the binding signal is 5500 fluorescence intensity (a.u.).

For the sequence “CTCAAATTATTGTTAAACCTTCATATAAATCGACCCCAATCGGAGTCACCTAGTGCAG”, the binding signal is 7650 fluorescence intensity (a.u.).

Take “TAATAATAATAATAATAATAATAATAATAACACATCGCACCGGAGTCACCTAGTGCAG”: the binding signal is 4120 fluorescence intensity (a.u.). As to “CAGTTTAATTGCTCCTCGGATGGATCTGGTATAGTTCTGCCGGAGTCACCTAGTGCAG”, the binding signal is 20700 fluorescence intensity (a.u.). As to “ATAATAGATTTGGTCAAAATTTATCGAAAACCGATCGAAACGGAGTCACCTAGTGCAG”, the binding signal is 13200 fluorescence intensity (a.u.). Regarding “CTTGTCAATCTACAGAGAGTCCACGAGTTAGTAGTATGTGCGGAGTCACCTAGTGCAG”, the binding signal is 8690 fluorescence intensity (a.u.).

With “AGTTAGTGATTATATGATTAATCTATGGTCCAAATTATCTCGGAGTCACCTAGTGCAG”, the binding signal was 23900 fluorescence intensity (a.u.). In the case of “TTATGATTTTCATATAAATCAAATGGGACTTTAATTAATCCGGAGTCACCTAGTGCAG”, the binding signal was 11500 fluorescence intensity (a.u.). As for “ATTATGTAAATTTTGACTAATGTTTAGTCGAAGTGCAAGTCGGAGTCACCTAGTGCAG”, the figure is 8100 fluorescence intensity (a.u.). With “ATAATTATTTAAATTATATGCATACACCTAGGTGCCATGGCGGAGTCACCTAGTGCAG”, the binding signal was 38800 fluorescence intensity (a.u.). In the case of “ATTGAATAATCAAAATTTCAATCTTTGATCGATGAGGTATCGGAGTCACCTAGTGCAG”, the binding signal was 12100 fluorescence intensity (a.u.).

Consider “AAAATTGATGTTCTCTTTGGTGCATTTCTTTCTTATTGTCCGGAGTCACCTAGTGCAG”, for which the binding signal is 26800 fluorescence intensity (a.u.).

Take “CATTATTGATTGATTGATTCGCAGATTCGCCGCTGCCACCCGGAGTCACCTAGTGCAG”: the binding signal was 57200 fluorescence intensity (a.u.).

On to “CAGCCGGATTGATTGCGTAGCTGTGTGCAAGGCTGGGCGACGGAGTCACCTAGTGCAG”, for which the binding signal was 35900 fluorescence intensity (a.u.).

As to “ATTTAAATCATCATCTATAGTCAATCTAATAGCTCACTCACGGAGTCACCTAGTGCAG”, the binding signal is 8910 fluorescence intensity (a.u.). Consider “TAAAATTAAGCTCCAAATAAACTATATAAAATTATGTATTCGGAGTCACCTAGTGCAG”, for which the binding signal was 4090 fluorescence intensity (a.u.). For “ATCGGCATGTTCACCAGCTCTGATTGGTAGTACGATTTTACGGAGTCACCTAGTGCAG”, the binding signal is 5140 fluorescence intensity (a.u.).

Consider “ATAATGGATTGCTTGTTCCAGCACTGAATGTGCTGCCAAGCGGAGTCACCTAGTGCAG”, for which the binding signal is 6550 fluorescence intensity (a.u.).

Consider “TTCCAACCAATCATAACCCAATAAGAGCAAAATGGAAAACCGGAGTCACCTAGTGCAG”, for which the binding signal was 4060 fluorescence intensity (a.u.). “AGTGATCATTGATCTAAACTACTTGCAGGTGACGCACACGCGGAGTCACCTAGTGCAG”: the binding signal was 6200 fluorescence intensity (a.u.).

For the sequence “CACTTAATTTGTTAATTAAATATATTTTCCAAACAAATTTCGGAGTCACCTAGTGCAG”, the binding signal was 39100 fluorescence intensity (a.u.). Take “ATGTGAAATTGAATGCAGTAGTATGCACATGAAACTTGGGCGGAGTCACCTAGTGCAG”: the binding signal is 11300 fluorescence intensity (a.u.). “TATCAAATTTATCCATTTGTTAATGTTGTAATAATTAAAACGGAGTCACCTAGTGCAG”: the binding signal is 6890 fluorescence intensity (a.u.). As for “CAAAATCAATCAATCAATCCAGCCCTGCCCTCCTTTCGGTCGGAGTCACCTAGTGCAG”, the figure is 57900 fluorescence intensity (a.u.).

Take “AGGAATATATATAATTTACAAATAACTAAAATTTGATATTCGGAGTCACCTAGTGCAG”: the binding signal is 4110 fluorescence intensity (a.u.). As for “TTGATTGCTTGTTTGATTGGTGGTTCTTGAGCGAGAAGAGCGGAGTCACCTAGTGCAG”, the figure is 63300 fluorescence intensity (a.u.); as for “TTCTTGATGGAAATTGAAATTGTGTGTGTGGGATGCAGGACGGAGTCACCTAGTGCAG”, 46400 fluorescence intensity (a.u.); as for “CTTAATTACAAATTTGAAATTAATTTGCTAGGTATGTTTACGGAGTCACCTAGTGCAG”, 63900 fluorescence intensity (a.u.). Take “TTAATTGATTGAATCACATCCTTCCGGATTGTTTTGATCCCGGAGTCACCTAGTGCAG”: the binding signal was 40800 fluorescence intensity (a.u.). For the sequence “AATCATGGCGTAATTAGGCTTAAAAGATTCGTCTCGCAATCGGAGTCACCTAGTGCAG”, the binding signal is 3620 fluorescence intensity (a.u.). Take “TACTGCTGGATTGAATTAATGGATCAAGACTGAATTTATCCGGAGTCACCTAGTGCAG”: the binding signal is 12100 fluorescence intensity (a.u.).
